Reference: ChEMBL document CHEMBL3988442, “University of Dundee, Small-Polar-MMV Screening Library” (2021)
For some of these results: Measured potencies and affinities stand elsewhere.

Columns and labels:
Parameters in all cases: scale not given: direction of the effect not stated beside the values
[1] = molecular target: Protein translocase subunit SecA (Escherichia coli (strain K12)) (UniProt P10408); experiment: Assay to Identify E. coli SecA ATPase Inhibitors; type: functional; details: 30 µM
[2] = molecular target: T1, Ubiquitin-activating enzyme e1, putative (Leishmania donovani (strain BPK282A1)) (UniProt E9BSI1); experiment: Leishmania donovani Ubiquitin Activating Enzyme (LdE1); type: functional; details: 30 µM
T1 sequence (whole entry): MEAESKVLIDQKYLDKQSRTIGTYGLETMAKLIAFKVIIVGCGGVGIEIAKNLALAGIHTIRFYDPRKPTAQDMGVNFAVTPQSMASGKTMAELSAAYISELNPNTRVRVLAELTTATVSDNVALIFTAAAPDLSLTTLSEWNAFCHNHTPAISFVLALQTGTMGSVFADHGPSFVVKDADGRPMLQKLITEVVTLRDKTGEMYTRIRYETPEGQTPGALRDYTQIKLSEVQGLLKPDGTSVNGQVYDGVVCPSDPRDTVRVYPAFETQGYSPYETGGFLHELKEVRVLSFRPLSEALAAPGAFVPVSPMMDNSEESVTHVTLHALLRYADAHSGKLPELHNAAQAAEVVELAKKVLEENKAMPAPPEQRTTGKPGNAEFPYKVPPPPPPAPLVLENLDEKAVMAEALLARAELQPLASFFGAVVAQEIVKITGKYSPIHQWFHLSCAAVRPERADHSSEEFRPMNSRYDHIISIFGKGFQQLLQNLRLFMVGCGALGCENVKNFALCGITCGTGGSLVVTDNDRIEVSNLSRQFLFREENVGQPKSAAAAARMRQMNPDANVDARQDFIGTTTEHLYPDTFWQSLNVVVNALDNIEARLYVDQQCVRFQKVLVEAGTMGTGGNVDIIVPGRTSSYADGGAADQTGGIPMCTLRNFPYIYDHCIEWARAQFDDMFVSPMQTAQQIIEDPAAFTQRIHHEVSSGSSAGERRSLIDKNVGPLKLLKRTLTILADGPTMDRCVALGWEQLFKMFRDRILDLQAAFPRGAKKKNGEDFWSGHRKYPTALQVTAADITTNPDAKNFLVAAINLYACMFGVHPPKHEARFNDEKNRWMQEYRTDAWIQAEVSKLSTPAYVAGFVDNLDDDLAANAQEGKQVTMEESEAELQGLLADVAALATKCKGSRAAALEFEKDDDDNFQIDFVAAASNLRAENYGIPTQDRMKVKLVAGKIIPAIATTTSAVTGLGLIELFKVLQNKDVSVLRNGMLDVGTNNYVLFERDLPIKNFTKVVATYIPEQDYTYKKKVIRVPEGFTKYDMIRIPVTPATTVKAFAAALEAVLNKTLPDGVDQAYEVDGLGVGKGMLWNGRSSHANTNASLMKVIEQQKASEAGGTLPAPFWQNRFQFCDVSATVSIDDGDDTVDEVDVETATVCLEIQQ

[3] = molecular target: AMP-activated protein kinase, AMPK (Homo sapiens) (UniProt P54646+O43741+P54619+Q9UGJ0+Q9Y478+Q13131+Q9UGI9); experiment: AMP-dependent Kinase enzyme assay. An in vitro enzyme assay that detects ADP turnover that is directly proportional to AMPK activity. This uses naive AMPK that is activated during the assay with MK-8722; type: functional; details: 30 µM
[4] = molecular target: Sialic acid-binding Ig-like lectin 9 (Homo sapiens) (UniProt Q9Y336); experiment: Hs-Siglec9 ALPHAscreen SOP 20170721; details: 10 µM
[5] = tested on: Trypanosoma cruzi; experiment: Trypanosoma cruzi phosphomannomutase and mannose-1-phosphate guanylyltransferase assay; type: functional; details: 10 µM
[6] = molecular target: T2, Arginase-2, mitochondrial (Homo sapiens) (UniProt P78540); experiment: in vitro enzyme assay to detect the production of urea directly proportional to the activity of Arginase II; type: functional; details: 33.3 µM; further: in the data most compounds retested in dose-response had high values
T2 sequence (whole entry): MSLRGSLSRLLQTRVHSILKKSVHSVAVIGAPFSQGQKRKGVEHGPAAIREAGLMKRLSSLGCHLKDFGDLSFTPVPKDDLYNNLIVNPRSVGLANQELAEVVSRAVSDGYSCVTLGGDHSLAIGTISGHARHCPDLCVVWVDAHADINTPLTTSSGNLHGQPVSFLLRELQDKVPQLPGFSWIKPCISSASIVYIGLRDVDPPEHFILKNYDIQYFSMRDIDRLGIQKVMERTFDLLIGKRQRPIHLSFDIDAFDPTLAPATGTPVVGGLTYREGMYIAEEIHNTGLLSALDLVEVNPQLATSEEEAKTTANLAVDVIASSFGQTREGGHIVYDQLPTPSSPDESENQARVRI

[7] = molecular target: T3, Proteasome subunit beta (Trypanosoma cruzi) (UniProt O96673); experiment: Trypanosoma cruzi proteasome chymotrypsin-like activity (TcProtChymo) assay.; further: in the data most compounds retested in dose-response had high values; type: functional; details: 9.37 µM
T3 sequence (whole entry): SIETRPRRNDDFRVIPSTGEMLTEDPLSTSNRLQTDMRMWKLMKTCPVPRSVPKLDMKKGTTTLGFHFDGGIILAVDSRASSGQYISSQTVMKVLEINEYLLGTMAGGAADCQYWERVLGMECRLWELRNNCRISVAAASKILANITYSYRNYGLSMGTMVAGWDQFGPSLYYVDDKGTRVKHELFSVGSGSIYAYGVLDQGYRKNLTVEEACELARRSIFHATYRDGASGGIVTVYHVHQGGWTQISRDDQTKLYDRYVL

[8] = species: Homo sapiens; experiment: To identify inhibition of the IFN signalling (Jak-Stat) pathway via expression of an eGFP reporter gene under the control of an IFN-stimulated response element (ISRE) containing MxA promoter.; type: functional; details: 30 µM
[9] = molecular target: T4, Tyrosyl-tRNA synthetase, putative (Trypanosoma cruzi (strain CL Brener)) (UniProt Q4DSP6); experiment: Trypanosoma cruzi tyrosyl tRNA synthetase (TcYRS) _High Tyrosine SOP; type: functional; details: 30 µM; further: in the data most compounds retested in dose-response had high values
T4 sequence (whole entry): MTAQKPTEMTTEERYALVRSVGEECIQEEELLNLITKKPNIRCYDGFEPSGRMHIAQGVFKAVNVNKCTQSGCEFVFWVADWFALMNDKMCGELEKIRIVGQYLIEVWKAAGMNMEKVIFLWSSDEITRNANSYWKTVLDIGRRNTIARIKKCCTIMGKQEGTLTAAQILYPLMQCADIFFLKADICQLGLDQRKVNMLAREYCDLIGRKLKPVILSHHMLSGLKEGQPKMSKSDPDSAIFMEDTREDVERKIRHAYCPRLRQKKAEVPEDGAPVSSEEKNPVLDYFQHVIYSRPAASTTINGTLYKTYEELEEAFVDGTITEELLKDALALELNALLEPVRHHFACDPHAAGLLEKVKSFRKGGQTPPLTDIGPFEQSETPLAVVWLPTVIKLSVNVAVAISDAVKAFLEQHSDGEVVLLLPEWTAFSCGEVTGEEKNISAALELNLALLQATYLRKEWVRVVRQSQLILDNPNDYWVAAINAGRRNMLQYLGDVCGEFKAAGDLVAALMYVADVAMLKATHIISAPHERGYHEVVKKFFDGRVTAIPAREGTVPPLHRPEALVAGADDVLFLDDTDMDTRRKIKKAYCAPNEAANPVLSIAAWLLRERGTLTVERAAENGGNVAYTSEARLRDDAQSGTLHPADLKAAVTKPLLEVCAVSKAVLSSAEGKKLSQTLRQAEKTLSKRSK

[10] = molecular target: T4, Tyrosyl-tRNA synthetase, putative (Trypanosoma cruzi (strain CL Brener)); experiment: Trypanosoma cruzi tyrosyl tRNA synthetase (TcYRS) SOP; type: functional; details: 30 µM
[11] = molecular target: Chromo domain-containing protein 1 (Saccharomyces cerevisiae (strain ATCC 204508 / S288c) (Baker's yeast)) (UniProt P32657); experiment: ScCHD-1 Enzyme Inhibition Assay; type: functional; details: 30 µM; further: in the data most compounds retested in dose-response had high values
Chromo domain-containing protein 1 (Saccharomyces cerevisiae (strain ATCC 204508 / S288c) (Baker's yeast)), sequence (P32657 whole entry, the tested form may be a part): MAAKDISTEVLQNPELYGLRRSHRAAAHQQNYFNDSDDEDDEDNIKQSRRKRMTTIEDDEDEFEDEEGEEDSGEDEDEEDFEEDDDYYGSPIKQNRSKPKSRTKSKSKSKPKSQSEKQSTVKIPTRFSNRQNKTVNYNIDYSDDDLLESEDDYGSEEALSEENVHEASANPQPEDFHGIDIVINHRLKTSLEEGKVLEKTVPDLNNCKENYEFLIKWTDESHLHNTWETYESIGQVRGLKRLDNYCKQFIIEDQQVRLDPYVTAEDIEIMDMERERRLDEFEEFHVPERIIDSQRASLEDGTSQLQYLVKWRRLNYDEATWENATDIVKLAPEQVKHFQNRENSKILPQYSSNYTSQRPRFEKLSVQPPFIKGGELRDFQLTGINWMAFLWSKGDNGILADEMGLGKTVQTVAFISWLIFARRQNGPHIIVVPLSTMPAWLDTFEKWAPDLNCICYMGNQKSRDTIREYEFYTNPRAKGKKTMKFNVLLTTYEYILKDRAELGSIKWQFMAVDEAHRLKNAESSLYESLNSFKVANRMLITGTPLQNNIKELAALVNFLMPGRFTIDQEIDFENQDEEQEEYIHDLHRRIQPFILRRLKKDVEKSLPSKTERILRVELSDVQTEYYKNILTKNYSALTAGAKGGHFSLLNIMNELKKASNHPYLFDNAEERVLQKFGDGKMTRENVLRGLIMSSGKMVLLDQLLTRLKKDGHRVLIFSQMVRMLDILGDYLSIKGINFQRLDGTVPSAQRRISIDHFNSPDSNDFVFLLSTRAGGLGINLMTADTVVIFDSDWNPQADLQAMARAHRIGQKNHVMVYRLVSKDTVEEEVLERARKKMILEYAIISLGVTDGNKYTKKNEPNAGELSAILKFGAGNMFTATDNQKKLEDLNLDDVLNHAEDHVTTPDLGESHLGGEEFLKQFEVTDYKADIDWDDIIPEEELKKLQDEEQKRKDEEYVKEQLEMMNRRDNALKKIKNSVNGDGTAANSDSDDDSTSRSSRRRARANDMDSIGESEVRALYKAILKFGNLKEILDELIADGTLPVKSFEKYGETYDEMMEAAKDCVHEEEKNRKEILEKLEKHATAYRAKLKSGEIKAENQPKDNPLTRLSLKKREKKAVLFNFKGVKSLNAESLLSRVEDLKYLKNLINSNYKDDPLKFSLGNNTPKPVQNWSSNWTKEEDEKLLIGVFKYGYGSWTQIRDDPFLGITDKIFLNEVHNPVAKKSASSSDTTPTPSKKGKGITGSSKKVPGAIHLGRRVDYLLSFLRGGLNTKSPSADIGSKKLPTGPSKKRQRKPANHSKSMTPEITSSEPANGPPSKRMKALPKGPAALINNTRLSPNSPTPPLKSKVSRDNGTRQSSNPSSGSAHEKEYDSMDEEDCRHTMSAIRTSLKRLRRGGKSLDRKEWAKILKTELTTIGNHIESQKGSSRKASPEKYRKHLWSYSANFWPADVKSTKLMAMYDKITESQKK

Sialic acid-binding Ig-like lectin 9 (Homo sapiens), sequence (Q9Y336 whole entry): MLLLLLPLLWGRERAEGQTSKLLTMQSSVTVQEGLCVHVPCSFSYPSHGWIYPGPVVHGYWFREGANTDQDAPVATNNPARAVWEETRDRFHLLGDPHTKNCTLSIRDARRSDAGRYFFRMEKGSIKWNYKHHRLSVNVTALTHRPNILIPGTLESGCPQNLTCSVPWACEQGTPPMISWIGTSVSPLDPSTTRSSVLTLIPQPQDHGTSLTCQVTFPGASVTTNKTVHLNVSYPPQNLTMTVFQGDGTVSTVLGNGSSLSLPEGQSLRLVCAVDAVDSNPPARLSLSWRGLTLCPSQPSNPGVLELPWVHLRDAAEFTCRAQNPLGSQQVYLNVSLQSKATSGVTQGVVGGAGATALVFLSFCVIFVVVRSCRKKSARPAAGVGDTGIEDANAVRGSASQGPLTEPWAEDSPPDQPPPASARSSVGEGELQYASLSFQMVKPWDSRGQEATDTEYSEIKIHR
Protein translocase subunit SecA (Escherichia coli (strain K12)), sequence (P10408 whole entry): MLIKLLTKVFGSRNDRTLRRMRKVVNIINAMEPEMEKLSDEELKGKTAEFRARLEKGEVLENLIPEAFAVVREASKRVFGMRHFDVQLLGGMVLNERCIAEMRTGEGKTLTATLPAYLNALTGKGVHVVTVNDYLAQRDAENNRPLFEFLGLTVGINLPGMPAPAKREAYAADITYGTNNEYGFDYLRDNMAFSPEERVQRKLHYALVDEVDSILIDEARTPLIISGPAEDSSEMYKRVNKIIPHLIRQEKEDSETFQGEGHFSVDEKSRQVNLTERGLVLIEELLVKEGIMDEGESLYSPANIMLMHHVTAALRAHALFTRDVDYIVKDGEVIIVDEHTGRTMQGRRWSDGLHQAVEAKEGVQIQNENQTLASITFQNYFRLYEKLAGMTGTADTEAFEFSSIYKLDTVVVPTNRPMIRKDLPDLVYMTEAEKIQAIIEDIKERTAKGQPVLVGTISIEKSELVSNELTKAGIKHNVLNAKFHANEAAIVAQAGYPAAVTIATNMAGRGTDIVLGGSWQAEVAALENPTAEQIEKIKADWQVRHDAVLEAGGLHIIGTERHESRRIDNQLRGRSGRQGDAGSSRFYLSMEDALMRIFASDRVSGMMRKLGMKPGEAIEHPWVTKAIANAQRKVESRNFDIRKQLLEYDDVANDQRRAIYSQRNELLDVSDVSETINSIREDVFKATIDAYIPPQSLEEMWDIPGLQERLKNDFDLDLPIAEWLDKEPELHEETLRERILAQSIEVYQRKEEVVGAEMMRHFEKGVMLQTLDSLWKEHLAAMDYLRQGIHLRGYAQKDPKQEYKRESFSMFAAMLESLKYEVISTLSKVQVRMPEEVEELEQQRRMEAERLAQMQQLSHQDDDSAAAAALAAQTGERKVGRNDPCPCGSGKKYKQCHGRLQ

SMILES	Percent Effect [1]	Percent Effect [2]	Percent Effect [3]	Percent Effect [4]	Percent Effect [5]	Percent Effect [6]	Percent Effect [7]	Percent Effect [8]	Percent Effect [9]	Percent Effect [10]	Percent Effect [11]
Cc1nc(N2CCCC2)ncc1-c1cc(O)nc(N2CCCC2)n1	-4.52%	-1.33%	4.03%	6.18%	-4.13%	-2.64%	7.76%	-0.506%	2.12%	0%	-1.52%
CCN1CCCn2c(nc(CNC(=O)c3ccsc3)cc2=O)C1	-4.67%	13.5%	7.54%	3.9%	-0.0978%	9.24%	13.1%	-1.85%	3.24%	17.9%	-0.449%
CCC(CNC(=O)c1cc(OC)ccc1Br)N1CCc2ccccc2C1 (stereo unspecified)	0.461%	0%	3.64%	9.31%	-7.14%	-4.29%	20.3%	11.2%	-0.529%	-2.44%	-4.45%
O=C(NCCc1nnc2n1CCC2)NC1(c2cccc(F)c2)CC1	-3.06%	15.8%	4.44%	-2.57%	-3.6%	-3.55%	14.1%	11%	0%	10.4%	-3.66%
CC(Cc1ccco1)NC(=O)Nc1ccc(N2CCOCC2)nc1 (stereo unspecified)	-3.25%	15.8%	-15.8%	11.3%	1.5%	0.383%	11.2%	-9.28%	3.43%	19.5%	-11.4%
CCc1ncc2c(n1)CN(Cc1nc(-c3ccccn3)no1)CC2	-8.41%	15.8%	-29.3%	15.4%	11.7%	1.44%	2.79%	-20.6%	15.3%	25.9%	-10.3%
Cn1cc(CN2CC3(CCN(C(=O)c4cscn4)C3)C2)cn1	-1.74%	19.2%	-7.29%	10.7%	3.77%	-3.19%	9.85%	4.08%	10.4%	16.1%	-10.8%
CCc1csc(C2CCCN(C(=O)c3ccnc(N(C)C)c3)C2)n1 (stereo unspecified)	-1.95%	13.2%	0.891%	-9.58%	4.58%	-3.55%	7.77%	41.7%	4.25%	13%	-4.33%
O=C(c1cccnc1-n1cncn1)N1CCc2ccccc2C1	-1.58%	16.2%	-4%	13.4%	4.25%	1.91%	8.1%	4.11%	5.82%	9.76%	-2.56%
CS(=O)(=O)NC1CCCN(C(=O)NCc2cccnc2)C1 (stereo unspecified)	-2.71%	15.6%	3.96%	1.09%	2.25%	1.9%	14.2%	-2.36%	7.62%	18.8%	-11.9%
Cn1ccnc1CC1CCCN(C(=O)Nc2cccn(C)c2=O)C1 (stereo unspecified)	-3.36%	5.41%	-17.1%	6.3%	2.93%	27.9%	12.9%	4.41%	8.91%	13.4%	-5.06%
